Source: PubChem (National Center for Advancing Translational Sciences (NCATS))
JMJD2A Tudor = blocks the human JMJD2A Tudor domain; Potency, µM (doses to about 114 µM), inactives show at the top dose activity change, negative = inhibition, usual class: inhibitors; 4.4% of 390,000 active; AlphaScreen JMJD2A-Tudor / H3K4me3 peptide binding; O75164; also: % is scaled to controls: 0 for no effect and ±100 for the full control effect; nearly all actives have a fitted effect of over 50% in size
Target sequence (O75164 whole entry, looked up, the tested form may be a part): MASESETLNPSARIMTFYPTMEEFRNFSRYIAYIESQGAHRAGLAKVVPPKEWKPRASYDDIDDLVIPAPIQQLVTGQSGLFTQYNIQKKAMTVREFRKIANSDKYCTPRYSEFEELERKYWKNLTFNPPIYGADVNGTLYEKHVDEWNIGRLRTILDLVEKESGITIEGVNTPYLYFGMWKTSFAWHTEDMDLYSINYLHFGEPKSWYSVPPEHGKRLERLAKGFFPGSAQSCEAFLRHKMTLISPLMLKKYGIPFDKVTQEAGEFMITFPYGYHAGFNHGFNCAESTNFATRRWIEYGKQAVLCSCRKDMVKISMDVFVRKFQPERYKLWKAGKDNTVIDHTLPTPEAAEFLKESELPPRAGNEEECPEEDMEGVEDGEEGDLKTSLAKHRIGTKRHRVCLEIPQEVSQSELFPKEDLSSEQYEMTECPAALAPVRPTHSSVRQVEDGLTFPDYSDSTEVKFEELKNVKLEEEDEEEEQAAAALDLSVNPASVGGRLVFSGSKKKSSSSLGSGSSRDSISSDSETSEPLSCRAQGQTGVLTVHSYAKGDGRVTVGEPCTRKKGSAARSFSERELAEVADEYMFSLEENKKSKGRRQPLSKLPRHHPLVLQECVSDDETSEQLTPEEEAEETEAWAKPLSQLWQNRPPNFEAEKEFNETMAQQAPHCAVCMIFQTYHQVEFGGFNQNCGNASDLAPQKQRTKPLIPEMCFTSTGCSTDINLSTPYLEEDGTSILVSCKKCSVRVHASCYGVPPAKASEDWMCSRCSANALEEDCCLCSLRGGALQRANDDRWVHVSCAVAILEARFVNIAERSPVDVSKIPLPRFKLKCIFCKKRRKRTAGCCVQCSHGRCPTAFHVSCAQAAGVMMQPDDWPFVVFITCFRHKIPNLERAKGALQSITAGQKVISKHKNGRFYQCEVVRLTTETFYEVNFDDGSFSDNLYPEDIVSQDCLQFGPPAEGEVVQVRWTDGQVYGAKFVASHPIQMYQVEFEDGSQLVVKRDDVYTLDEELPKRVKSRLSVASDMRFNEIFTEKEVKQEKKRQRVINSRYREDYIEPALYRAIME
Sfp PPTase inh = Sfp phosphopantetheinyl transferase inhibition; Biochemical Sfp PPTase activity, qHTS; Q9F4F7; AID 1490; Potency, µM, without a hit: largest response in the series, negative = inhibition, most hits filed as inhibitors; 3.5% of 310,000 active;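 also: the enzyme is Sfp with the accession as filed and its product quenches rhodamine fluorescence; 0% = enzyme reaction without inhibitor and -100% = no enzyme wells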
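Compounds were incubated with enzyme (final 15 nM) for 15 min at room temperature before substrate addition started the reaction. Fluorescence at 525 nm excitation, 598 nm emission was recorded immediately and after 30 minutes.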
G9a inh = G9a (human) methyltransferase inhibition | Q96KQ7 | G9a H3K9 monomethylation, AlphaScreen, 2 h | Potency, µM (highest dose often 102 µM), inactives show top-dose activity, negative = inhibition, usual class: inhibitors | 8.8% of 350,000 active | AID 504332; also: % is scaled to controls: 0 for no effect and ±100 for the full control effect; nearly all actives have a fitted effect of over 75% in size
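Enzyme 20 nM + cpd, 15 min RT; add b-H3K9 pep 500 nM / SAM 20 uM; 2 h RT; anti-H3K9me1 Ab 0.5 ug/mL + SA donor / anti-rabbit acceptor beads 20 ug/mL each, 10 min; AlphaScreen read.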
L3MBTL1 block = blocks human L3MBTL1; Potency, µM (series often up to 57.1 µM), for inactives: at the top dose activity, negative = inhibition, most hits filed as inhibitors; Q9Y468; AID 485360; 0.66% of 230,000 active; AlphaScreen L3MBTL1–H3K9me1 peptide binding; also: % is scaled to controls: 0 for no effect and ±100 for the full control effect; nearly all actives have a fitted effect of over 60% in size
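Read-out is AlphaScreen signal from streptavidin donor and nickel chelate acceptor beads (10 ug/mL final each) bridging L3MBTL1 (50 nM) and biotinylated K9-monomethylated H3(1-15) peptide (75 nM), after 30 min compound exposure at room temperature.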
HP1b binding inh = blocks HP1-beta chromodomain binding to methylated histone tails; P83916; AID 540317; Potency, µM (doses to about 114 µM), without a hit: top-dose activity change, negative = inhibition, actives largely listed as inhibitors; 0.56% of 390,000 active; AlphaScreen HP1-beta / biotin-H3K9me3 peptide binding; also: nearly all actives have a fitted effect of over 70% in size
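Compound inhibition of the preformed complex between 50 nM HP1-beta and 50 nM biotinylated H3K9me3 peptide was read by AlphaScreen. Buffer was PBS pH 7.4 with 0.01% Tween-20. Incubations ran 30 min at room temperature, with 10 ug/mL donor/acceptor beads.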
BAZ2B inh = inhibitors of human BAZ2B bromodomain; AlphaScreen BAZ2B-H3K14Ac peptide displacement; Potency, µM (highest dose often 114 µM), for the others: top-dose activity change, negative = inhibition, actives largely listed as inhibitors; 4.4% of 360,000 active; also: % is scaled to controls: 0 for no effect and ±100 for the full control effect; nearly all actives have a fitted effect of over 60% in size
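Multi-concentration screen (max 110 uM) measuring displacement of acetylated histone H3 peptide from BAZ2B by AlphaScreen, using 50 nM protein, 50 nM peptide and 10 ug/mL streptavidin donor plus Ni-chelate acceptor beads.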
Numbers without * were called inactive; ? = inconclusive; / = no result given; ! = not confirmed by another sample; [ ] = another dose, or the depositor's remark. Sampled rows, rich in hits. Any-hit rate of the full collection: about 12%. Calls follow the shape of the dose curve; as a rule, active = well fitted curve in the direction sought with a large enough effect; inconclusive = small, poorly fitted or top-dose-only effect, or another doubt; inactive = no such curve, though single readings can be large; an effect the other way counts as inactive or inconclusive. Potency is read from the fitted curve at half-maximal effect.

SMILES	JMJD2A Tudor	Sfp PPTase inh	G9a inh	L3MBTL1 block	HP1b binding inh	BAZ2B inh
N=c1n(CCO)c2ccccc2n1CCOc1ccc(F)cc1	-17.0%	/	3.6%[59 µM]	/	20.8%	2.2%
Cc1ccc(S(=O)(=O)c2nc(-c3ccco3)oc2SC(C)C)cc1	-15.7%	-1.6%	44.7µM*	/	14.3%	-13.8%
CSc1ccc(N/N=C(/C#N)S(=O)(=O)C(C)(C)C)cc1	-25.6%[11.4 µM]	1.5%	50.1µM*	/	?	?
Brc1ccc(C2=Nc3cccc4cccc(c34)N2)o1	?	-18.3%	15.8µM*	-1.6%	44.7µM*	?
O=C(NCCc1ccc(Cl)cc1)c1nnc(Cc2ccc(Cl)cc2Cl)o1	-14.0%	/	6.0%[59 µM]	/	6.3%	-2.0%
CCCNC(=O)CN1C(=O)COc2ccc(S(=O)(=O)N3CC(C)CC(C)C3)cc21 (stereo not given)	-3.4%	14.3%	31.6µM*	/	24.2%	-0.5%
O=C(Nc1nccs1)c1ccc(-c2ccc([N+](=O)[O-])cc2)o1	-33.0%	25.1µM*	/	-0.6%	46.2%	?
Cc1ccccc1NC(=S)/C(=C(\[O-])c1ccc(C)c([N+](=O)[O-])c1)[n+]1ccccc1	-35.3%	-18.8%	?	-7.8%	-11.9%	?
CCCCn1cc(S(=O)(=O)c2ccc(OC)cc2)c(=O)c2cc(CC)ccc21	-15.9%	/	-27.5%[59 µM]	/	36.9%	-1.6%
CSc1nc(C(=O)N2CCc3c([nH]c4ccccc34)C2c2ccccn2)cs1 (stereo not given)	50.1µM*	-21.4%	?	-24.0%	-18.8%	31.6µM*
COc1ccccc1C(=O)NC(=S)Nc1cc(C(=O)O)ccc1C	-3.5%	-28.4%	44.7µM*	/	-1.9%	0.8%
CC(NC(=O)COC(=O)COc1ccc(Cl)cc1)c1ccccc1 (stereo not given)	-14.5%	/	/	7.5%	8.5%	/
COc1cc2c(cc1OC)CN(Cc1cc(=O)oc3c(C)c(C)ccc13)CC2	-30.1%	0.6%	25.1µM*	-11.2%	22.2%	-24.7%
Cc1[nH]c2ccccc2c1NC(=O)CN1CCN(C(=O)c2ccco2)CC1	-7.1%	44.7µM*	-12.8%	-18.7%	18.6%	-39.0%
O=C(O)c1ccc(CN2C(=O)c3cccc4c([N+](=O)[O-])ccc(c34)C2=O)cc1	?	?	44.7µM*	/	5.1%	50.1µM*
CC(NC(=O)COC(=O)CCc1nc2ccccc2c(=O)[nH]1)c1ccccc1 (stereo not given)	-9.0%	3.7%	?	-4.6%	38.7%	-16.5%
C=CCNC(=O)c1sc(=S)n(-c2ccc(C(=O)OCC)cc2)c1N	?	20µM*	3.16µM*	-20.5%[11.4 µM]	?	?
COC(=O)/C=C1/S/C(=N/NC(=O)c2ccccc2OC)NC1=O	-9.8%	-4.7%	7.94µM*	/	36.6%	-13.9%
Cc1cccc(-n2c(C)cc(/C=N/O)c2C)c1	?	-10.7%	-13.7%[59 µM]	-16.4%	?	?
COc1ccc(-c2nc(SCC(=O)N(CC(C)C)c3c(N)n(Cc4ccccc4)c(=O)[nH]c3=O)n[nH]2)cc1	-20.7%	/	7.8%[0.501 µM]	4.2%	18.2%	12.0%
COc1ccc(-c2csc3ncnc(N4CCN(c5ccccc5)CC4)c23)cc1	?	16.3%	70.8µM*	-13.9%	-7.0%	?
Oc1ccc(C=NNc2ccccn2)c(O)c1	20µM*	/	/	/	12.9%	/
CN(C(=O)CSc1nc2ccccc2n1C)C1CCS(=O)(=O)C1 (stereo not given)	4.4%	/	5.4%[12.7 µM]	2.1%	45.5%	0.0%
Cc1ccc2c(c1)c1c(n2CC(O)CNC2CCCCC2)CCCC1 (stereo not given)	31.6µM*	-12.0%	39.8µM*	/	?	50.1µM*
COc1ccccc1S(=O)(=O)Cc1ccc(C(=O)N2CCN(c3ccccn3)CC2)o1	?	79.4µM*	-2.7%[59 µM]	3.0%	11.9%	8.1%
SMILES	JMJD2A Tudor	Sfp PPTase inh	G9a inh	L3MBTL1 block	HP1b binding inh	BAZ2B inh
CS(=O)(=O)N1CCN(Cc2ccccc2C(F)(F)F)CC1	-15.8%[11.4 µM]	11.1%	14.1%[59 µM]	4.5%	30.2%	2.8%
Cc1ccc(-c2cn(-c3cccc(Cl)c3)c(S(=O)(=O)CC(=O)Nc3cccc(C)c3)n2)cc1	-34.8%	/	?	/	14.6%	-23.1%
CC1CCCC(CC(N)=O)CC1 (stereo not given)	-12.3%	/	/	/	11.2%	/
Cc1cc(C)cc(NC(=O)CCn2c(=S)[nH]c3ccccc3c2=O)c1	-10.5%	-9.9%	63.7%	/	28.6%	-3.5%
CCOCCCNS(=O)(=O)c1ccc(NC(=O)c2ccc(OC)c([N+](=O)[O-])c2)cc1	11.2µM*	16.9%	11.3%	4.9%	-14.8%	0.2%
COc1ccc(N=C2C(=Nc3ccc(OC)cc3)N(c3ccc(OC)cc3)C(=S)N2c2ccccc2)cc1	?	-4.0%	?	/	?	2µM*
Cc1ccccc1NC(=O)CCn1cnc2onc(-c3ccc(F)cc3)c2c1=O	-15.5%	/	-23.2%[59 µM]	/	33.5%	8.1%[57.1 µM]
COc1ccc(Cl)cc1N1C(=O)CN(Cc2cc(OC)c(OC)c(OC)c2)C1=S	?	50.1µM*	35.5µM*	/	?	-27.4%
O=C(O)CCC/C=C\C/C=C\C=C\[C@@H](O)C/C=C\CCCCCO	/	4.7%	/	/	/	/
CCOc1ccc2nc(Cl)sc2c1	-2.8%	-33.4%	35.5µM*	6.8%	1.9%	15.1%
N#CC(c1ccc(Cl)cc1)c1c(Cl)cc(-n2ncc(=O)[nH]c2=O)cc1Cl (stereo not given)	/	-8.6%	?	/	/	/
Cc1cccc(OC(C)C(=O)Nc2nccs2)c1 (stereo not given)	-9.9%	-2.4%	7.3%	/	-1.8%	-6.5%
O=C(COc1ccc(Cl)cc1)NCc1nnc(SCC(=O)Nc2ccc3c(c2)OCCO3)o1	79.4µM*	7.0%	18.5%[59 µM]	7.4%	?	6.4%
Cc1nnc(NC(=O)c2ccc(S(=O)(=O)N3CCc4ccccc4C3)cc2)o1	-29.8%	16.4%	-25.5%	46.0%	39.3%	79.4µM*
COc1ccc(CN(CC2CCCO2)C(=O)c2cc3sccc3n2C)c(OC)c1 (stereo not given)	?	4.9%	?	-22.9%	-21.9%	56.2µM*
CC1CCCCC1NC(=O)COC(=O)c1c2c(nc3ccccc13)/C(=C/c1ccco1)CC2 (stereo not given)	44.7µM*	-53.3%	?	?	-35.3%	44.7µM*
Nc1ncnc(NNC(=O)CNC(=O)c2c(F)cccc2Cl)c1[N+](=O)[O-]	-17.0%	-45.3%	0.7%	/	34.5%	-31.9%
CC(C)[C@H](NC(=O)N1c2ccccc2NC(=O)[C@@H]1C(C)C)C(=O)N1CCC[C@H]1C(=O)O	-14.3%	17.1%	21.0%[12.7 µM]	/	5.9%	?
CCOC(=O)C1CCCN(Cc2cc(OC)c(O)c(OC)c2)C1 (stereo not given)	2.24µM*	-3.7%	?	2.9%	-53.7%	?
Cc1ccc(SC(CC(=O)c2ccc(F)cc2)C(=O)O)cc1 (stereo not given)	-4.9%	50.1µM*	?	/	50.8%	49.2%
Cc1ccc(-c2cc(C(=O)NCc3ccco3)c3ccccc3n2)o1	50.1µM*	44.7µM*	?	?	-22.2%	50.1µM*
